The values below come from the OligoGym collection.
Note: reference of the scale not given here.

One test concerns the target HEPH. Put plainly: pooled miR-30 sensor sort-seq; sequence = guide strand. To be noted: shRNA.
TAGCTTTCTCTGTCGATGTTGG came in with a sensor-assay potency score (higher = more potent) of -0.344. On the same count and under the same terms, for TGATATAGTAGATTCTTGCAGC the value was -0.0504; for TATAGTAGATTCTTGCAGCTTG, 0.849.

The target of the next test is HERC1. The description is as above. The following applies: shRNA.
TAGTTGTCCATGTCGATTGAGC: the sensor-assay potency score (higher = more potent) was -0.739. Still for that read-out and setting: for TTCTGCACTAGTCACATTGGTC the value was -0.675; for TAACAGACACATCCTTTCGATA, -0.966; for TAGTGGTTGAGAAACATTCTAA, -0.582.

For the sequence TAACAGAATGGACATCTGCTGA, the sensor-assay potency score (higher = more potent) is -0.647. The same measure, in the same setting: next, TTCATAGGCATACTGCTCCTGA: -0.419. The same measure, in the same setting: next, TTATGTTCTTATAACATCTATG: -0.965; TTCTCCAACCAGCTTAACCTTC: -1.11. The same measure, in the same setting: for TTTCTGTAGTGAACATAGCAGT the value was -0.617; for TTGTCCATGTCGATTGAGCGGC, -0.831. Consider TATTCATGTAAAACTGTCCTTT, for which the sensor-assay potency score (higher = more potent) is -0.17. Same read-out and setting: next, TATTGTAACCCACTTCTGCGGT: -0.596.
